Values joined by “and” are separate entries in the source; they are usually repeats but may differ in a detail not shown here. Identical values can stand only once.
Legend:
[1] = target: Fibroblast growth factor receptor 4 (Homo sapiens) (UniProt P22455); details: at 1 µM;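 note: reported figure is the averaged percent inhibition of FGFR4, from the GSK PKIS kinase screening panel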
[2] = target: Tyrosine-protein kinase Fgr (Homo sapiens) (UniProt P09769); details: at 0.1 µM
[3] = target: Tyrosine-protein kinase Fgr (Homo sapiens) (UniProt P09769); details: at 1 µM
[4] = target: Vascular endothelial growth factor receptor 1 (Homo sapiens) (UniProt P17948); details: at 0.1 µM
[5] = target: Vascular endothelial growth factor receptor 1 (Homo sapiens) (UniProt P17948); details: at 1 µM
[6] = target: Receptor-type tyrosine-protein kinase FLT3 (Homo sapiens) (UniProt P36888); details: at 0.1 µM
[7] = target: Receptor-type tyrosine-protein kinase FLT3 (Homo sapiens) (UniProt P36888); details: at 1 µM
[8] = test system: T1, Receptor-type tyrosine-protein kinase FLT3 (Homo sapiens), P36888 [D835Y]; details: at 0.1 µM
T1 sequence (whole entry): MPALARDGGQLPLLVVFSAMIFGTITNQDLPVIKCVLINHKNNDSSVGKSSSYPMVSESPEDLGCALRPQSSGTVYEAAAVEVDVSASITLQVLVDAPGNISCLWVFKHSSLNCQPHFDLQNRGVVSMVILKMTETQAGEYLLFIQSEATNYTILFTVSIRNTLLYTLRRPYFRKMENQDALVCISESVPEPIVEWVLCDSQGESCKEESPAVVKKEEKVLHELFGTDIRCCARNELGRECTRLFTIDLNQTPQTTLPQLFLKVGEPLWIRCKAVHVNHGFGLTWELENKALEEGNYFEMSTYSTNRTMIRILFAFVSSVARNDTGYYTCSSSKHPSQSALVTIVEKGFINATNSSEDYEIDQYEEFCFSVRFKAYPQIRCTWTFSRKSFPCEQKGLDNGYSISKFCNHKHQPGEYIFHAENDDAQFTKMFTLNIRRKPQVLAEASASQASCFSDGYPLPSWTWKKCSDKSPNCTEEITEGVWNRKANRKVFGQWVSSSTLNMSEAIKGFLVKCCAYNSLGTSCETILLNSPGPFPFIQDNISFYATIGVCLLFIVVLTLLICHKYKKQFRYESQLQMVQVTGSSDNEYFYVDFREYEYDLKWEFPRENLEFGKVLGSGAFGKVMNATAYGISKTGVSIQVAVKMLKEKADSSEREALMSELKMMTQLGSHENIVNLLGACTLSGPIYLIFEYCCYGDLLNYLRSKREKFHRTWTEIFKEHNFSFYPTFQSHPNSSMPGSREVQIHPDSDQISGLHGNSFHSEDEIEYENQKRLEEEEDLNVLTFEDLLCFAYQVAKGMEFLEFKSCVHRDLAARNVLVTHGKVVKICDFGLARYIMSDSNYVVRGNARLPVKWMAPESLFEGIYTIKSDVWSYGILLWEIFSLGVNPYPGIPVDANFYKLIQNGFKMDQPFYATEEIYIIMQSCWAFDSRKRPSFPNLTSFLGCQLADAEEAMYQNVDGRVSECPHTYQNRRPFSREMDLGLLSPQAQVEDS

[9] = target: Non-receptor tyrosine-protein kinase TYK2 (Homo sapiens) (UniProt P29597); details: at 1 µM;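 note: values are mean percent inhibition of TYK2 kinase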
[10] = target: T2, Tyrosine-protein kinase receptor TYRO3 (Homo sapiens) (UniProt Q06418); details: at 0.1 µM;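 note: reported percentages are averaged inhibition values of TYRO3 kinase activity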
T2 sequence (whole entry): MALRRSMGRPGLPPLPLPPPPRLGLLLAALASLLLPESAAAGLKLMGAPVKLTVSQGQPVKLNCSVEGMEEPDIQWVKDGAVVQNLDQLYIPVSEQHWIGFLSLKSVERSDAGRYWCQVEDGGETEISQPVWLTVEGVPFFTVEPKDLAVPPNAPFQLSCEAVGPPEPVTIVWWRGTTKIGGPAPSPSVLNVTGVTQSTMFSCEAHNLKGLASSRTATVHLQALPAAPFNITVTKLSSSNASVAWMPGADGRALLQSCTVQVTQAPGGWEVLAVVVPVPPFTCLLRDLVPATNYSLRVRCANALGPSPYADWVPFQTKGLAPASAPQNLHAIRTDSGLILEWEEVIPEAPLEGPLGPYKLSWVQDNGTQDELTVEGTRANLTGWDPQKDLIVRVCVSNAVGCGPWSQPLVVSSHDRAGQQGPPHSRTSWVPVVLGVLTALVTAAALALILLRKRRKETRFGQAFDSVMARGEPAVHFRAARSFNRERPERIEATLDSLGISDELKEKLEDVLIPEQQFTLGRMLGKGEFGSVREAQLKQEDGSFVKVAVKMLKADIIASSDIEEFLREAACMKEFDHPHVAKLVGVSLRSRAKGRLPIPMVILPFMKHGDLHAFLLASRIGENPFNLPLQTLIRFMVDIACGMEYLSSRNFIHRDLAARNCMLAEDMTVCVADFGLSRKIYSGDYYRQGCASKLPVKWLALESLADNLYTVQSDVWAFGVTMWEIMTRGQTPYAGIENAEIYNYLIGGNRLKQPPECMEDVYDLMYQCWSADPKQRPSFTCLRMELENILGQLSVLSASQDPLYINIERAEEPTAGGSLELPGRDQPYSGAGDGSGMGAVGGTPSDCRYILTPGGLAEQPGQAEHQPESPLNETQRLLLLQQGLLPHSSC

Fibroblast growth factor receptor 4 (Homo sapiens), sequence (P22455 22-802 limits assumed): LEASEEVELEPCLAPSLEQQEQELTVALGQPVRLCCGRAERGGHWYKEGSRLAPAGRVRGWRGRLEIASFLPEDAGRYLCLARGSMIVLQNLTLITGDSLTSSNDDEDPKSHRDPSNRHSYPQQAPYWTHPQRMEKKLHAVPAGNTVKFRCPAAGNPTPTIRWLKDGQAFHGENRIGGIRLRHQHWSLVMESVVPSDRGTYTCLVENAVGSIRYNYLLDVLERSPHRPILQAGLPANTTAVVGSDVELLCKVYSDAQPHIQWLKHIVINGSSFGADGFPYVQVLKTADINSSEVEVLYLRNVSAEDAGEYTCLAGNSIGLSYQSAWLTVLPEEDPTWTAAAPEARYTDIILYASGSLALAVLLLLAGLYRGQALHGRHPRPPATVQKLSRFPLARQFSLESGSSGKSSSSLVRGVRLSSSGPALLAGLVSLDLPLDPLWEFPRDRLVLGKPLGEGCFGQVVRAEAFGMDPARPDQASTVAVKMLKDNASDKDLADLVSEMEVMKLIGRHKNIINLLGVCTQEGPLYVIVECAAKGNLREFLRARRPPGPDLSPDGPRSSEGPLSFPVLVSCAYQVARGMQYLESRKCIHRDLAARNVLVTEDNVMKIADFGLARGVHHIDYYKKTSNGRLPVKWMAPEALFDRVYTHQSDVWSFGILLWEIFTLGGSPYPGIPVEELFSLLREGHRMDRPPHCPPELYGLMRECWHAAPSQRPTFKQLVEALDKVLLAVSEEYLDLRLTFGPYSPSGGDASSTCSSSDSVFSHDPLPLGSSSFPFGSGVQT
Non-receptor tyrosine-protein kinase TYK2 (Homo sapiens), sequence (P29597 whole entry): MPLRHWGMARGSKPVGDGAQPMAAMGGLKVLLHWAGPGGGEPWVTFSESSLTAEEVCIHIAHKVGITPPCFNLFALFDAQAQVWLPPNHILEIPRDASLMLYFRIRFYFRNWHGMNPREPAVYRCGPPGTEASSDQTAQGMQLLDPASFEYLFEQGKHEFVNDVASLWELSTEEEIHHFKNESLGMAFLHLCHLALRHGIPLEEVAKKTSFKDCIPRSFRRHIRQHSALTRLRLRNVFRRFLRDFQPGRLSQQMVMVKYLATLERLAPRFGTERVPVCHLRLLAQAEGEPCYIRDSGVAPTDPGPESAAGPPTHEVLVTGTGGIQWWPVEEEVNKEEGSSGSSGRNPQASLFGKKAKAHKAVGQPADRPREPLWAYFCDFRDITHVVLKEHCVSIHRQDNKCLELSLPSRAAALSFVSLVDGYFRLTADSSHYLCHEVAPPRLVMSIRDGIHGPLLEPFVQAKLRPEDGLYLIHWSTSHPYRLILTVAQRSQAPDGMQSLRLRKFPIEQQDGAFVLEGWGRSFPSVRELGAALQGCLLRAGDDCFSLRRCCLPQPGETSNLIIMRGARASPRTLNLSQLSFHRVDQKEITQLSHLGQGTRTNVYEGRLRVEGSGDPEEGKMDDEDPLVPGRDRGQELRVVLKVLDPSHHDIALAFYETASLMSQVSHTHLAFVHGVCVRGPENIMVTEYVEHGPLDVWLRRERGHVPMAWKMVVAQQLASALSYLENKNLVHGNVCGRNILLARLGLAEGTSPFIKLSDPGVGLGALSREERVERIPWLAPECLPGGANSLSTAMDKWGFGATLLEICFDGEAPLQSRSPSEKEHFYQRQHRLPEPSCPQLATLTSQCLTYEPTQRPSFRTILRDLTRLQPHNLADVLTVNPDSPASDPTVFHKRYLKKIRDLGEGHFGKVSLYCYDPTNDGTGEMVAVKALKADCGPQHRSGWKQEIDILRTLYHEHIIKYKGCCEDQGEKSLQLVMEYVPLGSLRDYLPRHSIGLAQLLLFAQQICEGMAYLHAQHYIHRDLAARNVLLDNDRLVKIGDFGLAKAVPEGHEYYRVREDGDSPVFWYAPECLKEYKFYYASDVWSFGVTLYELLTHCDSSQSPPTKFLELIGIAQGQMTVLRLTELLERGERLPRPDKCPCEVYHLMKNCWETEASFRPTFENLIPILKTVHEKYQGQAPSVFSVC
Vascular endothelial growth factor receptor 1 (Homo sapiens), sequence (P17948 whole entry): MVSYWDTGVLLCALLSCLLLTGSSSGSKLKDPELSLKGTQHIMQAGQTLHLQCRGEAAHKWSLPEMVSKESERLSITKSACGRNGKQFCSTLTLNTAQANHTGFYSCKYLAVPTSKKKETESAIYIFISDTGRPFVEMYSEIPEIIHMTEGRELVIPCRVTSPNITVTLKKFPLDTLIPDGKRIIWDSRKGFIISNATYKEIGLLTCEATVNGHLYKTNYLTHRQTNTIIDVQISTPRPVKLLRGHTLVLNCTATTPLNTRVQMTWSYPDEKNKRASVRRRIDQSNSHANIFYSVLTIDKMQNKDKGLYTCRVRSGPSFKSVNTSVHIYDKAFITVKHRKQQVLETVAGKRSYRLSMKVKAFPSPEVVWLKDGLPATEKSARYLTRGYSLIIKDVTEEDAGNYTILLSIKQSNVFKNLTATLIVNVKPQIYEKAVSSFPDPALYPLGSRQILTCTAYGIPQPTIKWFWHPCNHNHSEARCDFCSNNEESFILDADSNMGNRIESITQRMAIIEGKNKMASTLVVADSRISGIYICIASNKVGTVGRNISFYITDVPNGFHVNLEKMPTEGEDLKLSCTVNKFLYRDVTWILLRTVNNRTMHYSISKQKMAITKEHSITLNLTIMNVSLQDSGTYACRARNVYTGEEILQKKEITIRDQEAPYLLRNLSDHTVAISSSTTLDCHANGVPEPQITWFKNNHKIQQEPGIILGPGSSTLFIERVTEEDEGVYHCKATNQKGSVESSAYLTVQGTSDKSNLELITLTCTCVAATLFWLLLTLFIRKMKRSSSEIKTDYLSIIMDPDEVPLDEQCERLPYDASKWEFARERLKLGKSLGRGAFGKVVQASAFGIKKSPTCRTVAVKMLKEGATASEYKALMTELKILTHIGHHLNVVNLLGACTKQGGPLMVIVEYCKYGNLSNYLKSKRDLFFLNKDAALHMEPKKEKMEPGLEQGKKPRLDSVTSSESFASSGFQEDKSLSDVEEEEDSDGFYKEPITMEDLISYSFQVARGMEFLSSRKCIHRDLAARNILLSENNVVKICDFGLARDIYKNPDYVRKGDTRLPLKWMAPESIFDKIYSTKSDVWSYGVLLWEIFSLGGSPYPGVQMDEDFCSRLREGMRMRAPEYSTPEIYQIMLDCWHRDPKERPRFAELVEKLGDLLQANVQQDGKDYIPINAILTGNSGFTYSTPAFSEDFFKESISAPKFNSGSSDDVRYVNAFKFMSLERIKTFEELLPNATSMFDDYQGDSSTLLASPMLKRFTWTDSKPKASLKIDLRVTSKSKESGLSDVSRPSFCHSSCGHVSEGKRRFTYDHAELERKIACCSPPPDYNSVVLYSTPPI
Tyrosine-protein kinase Fgr (Homo sapiens), sequence (P09769 2-529 limits assumed): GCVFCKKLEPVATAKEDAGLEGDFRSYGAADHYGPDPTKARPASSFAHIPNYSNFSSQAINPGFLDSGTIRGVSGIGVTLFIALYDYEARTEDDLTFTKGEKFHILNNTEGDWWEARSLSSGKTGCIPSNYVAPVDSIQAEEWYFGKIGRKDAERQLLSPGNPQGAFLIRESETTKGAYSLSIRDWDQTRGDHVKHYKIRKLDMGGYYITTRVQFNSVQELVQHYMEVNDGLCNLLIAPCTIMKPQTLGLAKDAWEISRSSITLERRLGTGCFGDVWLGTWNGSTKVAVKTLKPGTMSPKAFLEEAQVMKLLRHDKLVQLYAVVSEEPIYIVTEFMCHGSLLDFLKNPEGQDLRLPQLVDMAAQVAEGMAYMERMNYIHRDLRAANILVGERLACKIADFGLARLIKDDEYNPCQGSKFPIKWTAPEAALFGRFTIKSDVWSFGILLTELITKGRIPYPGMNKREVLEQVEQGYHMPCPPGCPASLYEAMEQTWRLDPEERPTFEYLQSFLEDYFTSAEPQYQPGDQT

Row | Structure (SMILES) | inhibition [1] | inhibition [2] | inhibition [3] | inhibition [4] | inhibition [5] | inhibition [6] | inhibition [7] | inhibition [8] | inhibition [9] | inhibition [10]
1 | COc1ccc(-c2nn3ncccc3c2-c2ccnc(Nc3ccc(F)c(F)c3)n2)cc1 | 0.82% | 20.4% | 60.8% | 2.48% | 6.3% | 2.32% | 4.16% | 4.75% | -1.25% | 3.56%
2 | CN(C)CCNC(=O)Nc1ccc(N(C)c2ccnc(Nc3ccc(CS(C)(=O)=O)cc3)n2)cc1 | 2.84% | 1.07% | 9.57% | 4.18% | 8.87% | 16% | 58.6% | -5.17% | -3.31% | 2.66%
3 | N#Cc1cccc(Nc2ncc(-c3ccccc3)o2)c1 | 3.3% | 5.47% | 13.5% | 2.46% | 9.52% | 12% | 61.8% | 3.75% | -1.92% | 1.76%
4 | COc1ccc2ncn(-c3cc(O[C@H](C)c4ccccc4C(F)(F)F)c(C(N)=O)s3)c2c1 | 3.29% | 0.34% | 1.98% | -2.14% | 1.15% | -1.48% | 8.06% | -1.49% | -1.84% | -0.34%
5 | Cn1c(-c2nonc2N)nc2cnccc21 | 1.93% | 2.79% | 3.33% | 1.36% | 1.68% | 4.49% | 1.55% | 1.71% | -2.34% | 1.78%
6 | CN1CCN(Cc2ccc(-c3cc4ncnc(Nc5ccc(OCc6cccc(F)c6)c(Cl)c5)c4s3)o2)CC1 | 0.2% and 1% | 5.67% and 10.9% | 30.3% and 30.1% | 0.35% and 1.57% | 3.76% and 1.58% | 3.12% and 0.52% | 1.99% and 2.76% | -3.92% and 0.13% | -7.87% and -0.75% | 2.09% and 4.83%
7 | COc1cc2c(cc1Nc1nc(Nc3cccc(F)c3C(N)=O)c3cc[nH]c3n1)N(C(=O)CN1CCN(C(C)C)CC1)CC2 | 1.15% | 0.5% | 0.3% | -1.2% | 1.09% | 1.14% | 0.93% | -4.8% | -1.21% | -0.96%
8 | CS(=O)(=O)CCNCc1ccc(-c2ccc3ncnc(Nc4ccc(OCc5ccccc5)cc4)c3c2)o1 | 0.38% | 5.33% | 20.1% | 2.38% | 2.68% | 2.34% | 6.62% | -1.19% | -2.79% | 3.45%
9 | NC(=O)c1ccc2c(-c3ccnc(NCCCO)n3)c(-c3ccc(F)cc3)nn2c1 | 1.22% | 3.07% | 12.1% | 3.74% | 3.53% | 4.12% | 5.06% | 2.33% | -5.12% | 3.03%
10 | Cc1c2ccc(N(C)c3ccnc(Nc4cccc(S(N)(=O)=O)c4)n3)cc2nn1C | 26.4% | 26% | 64.7% | 52.8% | 94% | 2.48% | 15% | -0.8% | -3.19% | 3.74%
11 | CS(=O)(=O)CCNCc1ccc(-c2ccc3ncnc(Nc4ccc(OCc5cccc(C(F)(F)F)c5)cc4)c3c2)o1 | 1.52% | 0.16% | 3.55% | 1.21% | 2.94% | 10.4% | 28.9% | 0.04% | -4.13% | 0.61%
12 | Fc1cccc(COc2ccc(Nc3ncncc3C#Cc3ccccc3)cc2Cl)c1 | 0.25% | 5.41% | 2.24% | 1.51% | 1.02% | 2.67% | 5.4% | 4.26% | -1.45% | 2.1%
13 | Cc1cc(O)cc(C)c1/C=C/c1cncc(C(=O)OC(C)(C)C)c1 | 2.64% | 8.01% | 34% | 2.02% | 2.37% | 2.32% | 1.9% | -1.99% | -2.24% | 3.2%
14 | Fc1ccc(Nc2nccc(-c3c(-c4ccc(C(F)(F)F)cc4)nn4ncccc34)n2)cc1F | 3.24% | -0.18% | 4.23% | 1.95% | 4.12% | 1.11% | 4.52% | 0.57% | -3.25% | 3.71%
15 | NS(=O)(=O)c1cccc(N/C=C2\C(=O)Nc3ccccc32)c1 | 3.92% | 5.5% | 13.8% | 7.92% | 15.2% | 5.75% | 36.4% | 1.52% | -1.95% | 3.33%
